Screening results from PubChem BioAssay.
DRD3 antagonist: antagonists of human D3 dopamine receptor | P35462 | D3R cells, DiscoveRx beta-arrestin luminescence, antagonist mode; hits give low values | max response, negative = inhibition, % | actives 2.5% (n = 360,000) | AID 652054; in the data active = max response below about -50%; inconclusive = no clear call, values can overlap the other calls; also: % is scaled to controls: 0 for no effect and ±100 for the full control effect
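Cells plated overnight at 1500 cells/well, then exposed to library compounds with dopamine controls for 90 minutes at 37 degrees C. DiscoveRx reagent added for 30–60 minutes at room temperature; luminescence read, quantitative HTS format.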
DRD3 agonist: agonists of human D3 dopamine receptor | D3R DiscoveRx beta-arrestin cells, luminescence, 90 min | max activation, % | actives 0.58% (n = 410,000); in the data active = max activation above about 30%; also: 0% is about no effect
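Cells at 1500/well, incubated overnight, then treated with pinned compounds (dopamine as control) for 90 min at 37 degrees C. DiscoveRx reagent added for 30 - 60 minutes at room temperature; luminescence read.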
TRPML1 inh: human mucolipin-1 channel inhibition; Q9GZU1; TRPML1-inducible cells, Ca2+ dye fluorescence, FDSS; hits give low values; inhibition of EC80 agonist-evoked calcium signal; activity change, negative = inhibition, % (test concentration not listed); actives 0.02% (n = 390,000); in the data active = activity change below about -50%; inconclusive = between about -30% and that limit;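 also: stimulus is agonist 54-4 at its EC80 concentration; % is scaled to controls: 0 for no effect and ±100 for the full control effect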
Target sequence (Q9GZU1 whole entry, looked up): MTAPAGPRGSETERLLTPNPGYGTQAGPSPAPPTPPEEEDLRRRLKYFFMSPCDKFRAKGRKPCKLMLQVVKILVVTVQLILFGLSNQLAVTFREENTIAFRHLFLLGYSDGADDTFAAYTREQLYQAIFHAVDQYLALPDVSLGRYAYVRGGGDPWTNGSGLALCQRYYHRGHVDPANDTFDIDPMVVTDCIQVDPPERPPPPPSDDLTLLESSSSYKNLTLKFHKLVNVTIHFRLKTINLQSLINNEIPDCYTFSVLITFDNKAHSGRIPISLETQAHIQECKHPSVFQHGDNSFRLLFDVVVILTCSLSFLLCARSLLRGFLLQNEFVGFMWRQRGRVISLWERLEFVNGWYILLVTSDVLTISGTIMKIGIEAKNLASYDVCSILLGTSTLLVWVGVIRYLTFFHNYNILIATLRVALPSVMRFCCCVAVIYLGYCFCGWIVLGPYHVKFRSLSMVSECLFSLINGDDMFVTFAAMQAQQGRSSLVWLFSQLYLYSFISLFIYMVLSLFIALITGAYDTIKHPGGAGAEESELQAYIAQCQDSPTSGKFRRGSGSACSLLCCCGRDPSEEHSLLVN
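Calcium fluorescence in TRPML1-DL cells induced overnight with Tet: a 110 s read after compound pin addition, then a 110 s antagonist read after challenge with 54-4 at 4 uM final (EC80).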
TRPML1 ag: activates the human TRPML1 channel | Q9GZU1 | TRPML1-expressing cells, Ca2+ dye fluorescence, FDSS | activation, % (concentration not given with the values) | actives 0.12% (n = 410,000); in the data active = activation above about 50%; inconclusive = mostly about 30% to 49%; also: 0% is about no effect
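TRPML1-DL cells, Tet-induced overnight (~16 h, 37 degrees C), loaded 45-90 min at room temperature with Ca8 no-wash calcium dye plus quencher. FDSS fluorescence: 10 s baseline, compound pin-transfer, 110 s agonist read, then EC80 54-4 (4uM final) and 110 s antagonist read.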
Active calls of the source: *; u = inconclusive; x = not tested or not shown. Sampled rows, rich in hits. Any-hit rate of the full collection: about 2.9%.

SMILES	DRD3 antagonist	DRD3 agonist	TRPML1 inh	TRPML1 ag
CCC(=O)N1CCc2cc(S(=O)(=O)NC(C(=O)NCc3ccccc3)C(C)C)ccc21 (stereo not given)	-76.8*	-3.6	-11.3	-0.1
Cn1c(=O)c2[nH]c(Cc3cccc4ccccc34)nc2n(C)c1=O	30.2	35.5*	9.9	2.2
CCOC(=O)c1c(C)c(C(=O)NCc2cccs2)c(C)n1C	17.5	7.9	-56.7*	0.4
O=C(CBr)c1ccc(Oc2ccc(C(=O)C[n+]3cccc(Br)c3)cc2)cc1	x	x	x	-0.4
CN(C)CCC=C1c2ccccc2C=Cc2ccccc21	-119.8*	-94.5	1.0	0.0
COc1ccc(C)cc1-n1nnc(-c2nc(-c3ccccc3Cl)no2)c1N	x	5.5	35.7	2.3
CSc1ccc(CN2CCC(C)(Oc3cnc(Cl)c4ccccc34)C2)cc1 (stereo not given)	-10.3	-9.3	x	0.0
C=C1C(=O)[C@]23C[C@H]1CCC2[C@@]1(C)C(C[C@@H]3O)[C@](C)(C(=O)OC)CC[C@@H]1OC(C)=O (stereo not given in full)	-132.5*	-26.9	-9.3	12.4
O=C(c1ccccc1Br)N1CCN(c2ccccn2)CC1	-11.0	33.0*	10.5	1.1
N#Cc1c(-n2ncnc2-c2ccccc2Cl)sc2c1CCCCC2	x	5.1	10.4	-0.5
O=S1(=O)CCOC[C@H](c2ccccc2)N1Cc1ccc(F)cc1	x	x	x	0.1
O=C(CO/N=C1\CCCc2nonc21)Nc1ccc(Br)cc1	-82.8*	-5.7	-14.0	-0.6
Cn1nccc1/C=C(/C#N)S(=O)(=O)c1ccccc1	-55.6*	1.2	9.0	1.9
CCOc1ccc(-n2c(=O)c3c(C)c(C(=O)N(C)C)sc3n(CC(=O)Nc3c(C)cc(C)cc3C)c2=O)cc1	x	-8.5	-16.9	1.1
CC(CCc1ccc(O)cc1)NC1C2CC3CC(C2)CC1C3 (stereo not given)	-56.1*	7.1	17.9	-0.1
COc1ccc(CNC(=O)CCC2N=C3c4ccccc4N=C(SCC(=O)NCCc4ccc(OC)c(OC)c4)N3C2=O)cc1 (stereo not given)	x	3.4	-5.7	-0.7
Cc1ccc(Nc2nc(NCc3ccco3)nc3nccnc23)cc1	x	x	x	-0.1
CCC(C)NC(=O)CSc1nc2cc3c(cc2c(=O)n1CCCC(=O)NCCc1ccc(OC)c(OC)c1)OCO3 (stereo not given)	x	6.2	-20.1	1.7
O=C(Nc1cccc(Cl)c1Cl)c1ccc2c(c1)N(Cc1cccc(Cl)c1)C(=O)c1ccccc1S2=O (stereo not given)	x	3.7	5.1	0.0
O=S(=O)(O)O	x	0.4	x	x
CC(C)(C)OC(=O)C[C@@H]1C/C=C\C[C@@H](CC(=O)N(CCO)Cc2ccccc2)C(=O)NCCOC1=O	-123.4*	-27.1	32.2	-0.4
COc1ccccc1CNS(=O)(=O)CCNC1CCCCC1	-73.4*	-24.5	10.7	-0.2
CC(OC(=O)C1CCN(S(=O)(=O)c2ccc(C(C)(C)C)cc2)CC1)C(=O)N1CCOCC1 (stereo not given)	-2.3	-3.5	-10.7	-0.9
CN=c1scc(-c2ccc([N+](=O)[O-])cc2)n1/N=C/c1ccco1	8.7	5.6	32.2	0.5
CCOC(=O)N1CCN(Cc2nc3cc(NC(=O)C(C)C)ccc3n2C(C)C)CC1	x	-14.7	8.8	1.6
SMILES	DRD3 antagonist	DRD3 agonist	TRPML1 inh	TRPML1 ag
Nc1ccc2c3c(cccc13)-c1ccccc1-2	17.0	30.0*	-5.9	u
COC(=O)Nc1ccc(SCC(=O)c2cccc([N+](=O)[O-])c2)cc1	-60.3*	-4.7	-12.7	-0.6
Cc1noc(C)c1C(=O)OCC(=O)Nc1cccc(F)c1	-62.1*	-7.0	-20.0	-0.2
COc1ccc(CNC(=O)Cn2c(SCC(=O)Nc3ccc(C)c(C)c3)nc3ccccc32)cc1	x	-27.7	1.8	2.6
O=S(=O)(Nc1cccc2ccccc12)c1ccc2ccccc2c1	x	x	-14.6	2.6
Cc1ccc2nccnc2c1	x	x	x	-0.2
c1ccc(-c2cnc(SCCN3CCOCC3)n2CC2CCCO2)cc1 (stereo not given)	-56.5*	-1.8	27.8	-0.1
C[N+](C)(C)CCC(=O)N1C/C(=C/c2ccccc2)C(=O)/C(=C\c2ccccc2)C1	11.6	1.3	-19.8	0.4
CC(=O)Nc1ccccc1NC(=O)C/C(C)=N/NC(=O)c1ccc([N+](=O)[O-])c(Cl)c1	-58.0*	-5.5	-0.4	1.1
CN(C)CC/C=C1/c2cc(F)ccc2CSc2ccc(F)cc21	u	-25.8	21.2	-0.1
N#Cc1nc(-c2cccs2)oc1NCCN1CCOCC1	-9.4	-1.4	6.6	-0.7
NNC(=O)CN1C(c2cccc(Cl)c2)=Nc2ccc(Br)cc2C1c1ccccc1 (stereo not given)	u	-10.3	16.5	1.5
CCOC(=O)/C(=C/c1c(C)n(C)c2ccc([N+](=O)[O-])cc12)C(C)=O	-53.8*	-9.0	9.4	-1.0
